Experimental findings from a collection of fitness landscapes (doi:10.1016/j.celrep.2020.107928) are described below.

Whole data set: some 81,000 sequences, median “one-hybrid fitness for binding parS DNA” near -0.17, cut for the highest 2% near 0.51. Shown is part of a subset that was picked to be rich in the highest values. Some results are limits rather than exact numbers.

B1: Caulobacter ParB omega fusion; a variant is named by its letters at X, in order, B8GW30 (parent)
chain: MESVVVGEPGMSEGRRGLGRGLSALLGEVDAAPAQAPGEQLGGSREAPIEILQRNPDQPRRTFREEDLEDLSNSIREKGVLQPILVRPSPDTAGEYQIVAGERAWRAAQRAGLKTVPIMVRELDDLAVLEIGIIENVQRADLNVLEEALSYKVLMEKFERTQENIAQTIGKSXSHVANXMRLLXLPDEVQSYLVSGELTAXHARAIAAAADPVALAKQIIEGGLSVRETEALARKAPNLSAGKSKGGRPPRVKDTDTQALESDLSSVLGLDVSIDHRGSTGTLTITYATLEQLDDLCNRLTRGI

The assay covers variants of B1. The experiment in a line: one-hybrid fitness for binding parS DNA (scaled: cognate 1, non-cognate 0); higher = stronger binding. The note with it: with parS DNA site. The method in brief: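 Fitness here means the log change in variant-to-wild-type read ratio between plasmids sequenced before and after selection. That scale was set so cognate equals 1 and non-cognate equals 0. The selection was a bacterial one-hybrid screen of Caulobacter ParB libraries, four specificity codons randomised, in E. coli USO carrying a HIS3 reporter with the site 19 bp from the promoter, grown 48 hours at 37°C on M9-minus-histidine with 0.1 mM IPTG and 5 mM 3-AT.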
On to GCLA, for which the “one-hybrid fitness for binding parS DNA” value was not above 0.2.
With YTTD the figure was not above 0.2.
On to EGCL, for which the “one-hybrid fitness for binding parS DNA” value is not above 0.2.
In the case of FWSR it was not above 0.2; in that of PAVQ, not above 0.2.
Regarding QHPF, the “one-hybrid fitness for binding parS DNA” value was not above 0.2.
In the case of LPIQ it was not above 0.2; in that of RGVG, 0.502; in that of RGQG, 0.727.
With RGSH the figure was not above 0.2; with RGKP, not above 0.2; with RGLH, not above 0.2.
With RGSG the figure was 0.771; with RGSP, not above 0.2; with RGQP, not above 0.2.
With RGKG, the “one-hybrid fitness for binding parS DNA” value was found to be 0.896.
On to RGQH, for which the “one-hybrid fitness for binding parS DNA” value was not above 0.2.
In the case of RGLP it was not above 0.2; in that of RGLG, 0.597.
As for PKPQ, the “one-hybrid fitness for binding parS DNA” value is not above 0.2.
With PRNG the figure was not above 0.2; with HPRY, not above 0.2; with RGFG, 0.504.
Consider RGAG, for which the “one-hybrid fitness for binding parS DNA” value is 0.661.
With RGNG the figure was 0.801; with RGIG, 0.47; with RGNH, not above 0.2.
In the case of RGCM it was not above 0.2.
Take RGDG: the “one-hybrid fitness for binding parS DNA” value turned out to be 0.496.
As to RGAN, the “one-hybrid fitness for binding parS DNA” value is not above 0.2.
In the case of RGYG it was 0.576.
Take RGCP: the “one-hybrid fitness for binding parS DNA” value is not above 0.2.
With RGPG the figure was 0.298.
In the case of RGCG it was 0.558.
As for PPPF, the “one-hybrid fitness for binding parS DNA” value is not above 0.2.
For the variant VAEC, the “one-hybrid fitness for binding parS DNA” value is not above 0.2.
In the case of FHHI, the “one-hybrid fitness for binding parS DNA” value is not above 0.2.
With RGAI the figure was not above 0.2; with LDML, not above 0.2.
For the variant CFTC, the “one-hybrid fitness for binding parS DNA” value was not above 0.2.
With MHTL the figure was not above 0.2; with NSGN, not above 0.2; with MIEG, not above 0.2.
In the case of RGHP it was not above 0.2; in that of RGRN, 0.341.
In the case of RGWR it was not above 0.2; in that of RGWG, 0.51; in that of RGGG, 0.64.
As for RGHN, the “one-hybrid fitness for binding parS DNA” value was not above 0.2.
In the case of RGGH it was not above 0.2; in that of RGHG, 0.65.
Take RGGD: the “one-hybrid fitness for binding parS DNA” value was not above 0.2.
With RGRG the figure was 0.874; with RGRH, not above 0.2.
In the case of RGWY it was not above 0.2; in that of KLKH, not above 0.2.
In the case of KDID it was not above 0.2; in that of PVSF, not above 0.2; in that of QEKR, not above 0.2.
With MRPT, the “one-hybrid fitness for binding parS DNA” value was not above 0.2.
In the case of NPTS it was not above 0.2.
On to FQVG, for which the “one-hybrid fitness for binding parS DNA” value is not above 0.2.
With NYES the figure was not above 0.2; with EYNA, not above 0.2.
RYNA: the “one-hybrid fitness for binding parS DNA” value is 0.58.
In the case of RYDA it was 0.559.
Take DYNA: the “one-hybrid fitness for binding parS DNA” value was not above 0.2.
With FRQS the figure was not above 0.2; with WVAL, not above 0.2; with HINS, not above 0.2.
In the case of FSFV it was not above 0.2; in that of GGMR, not above 0.2; in that of RHRS, 0.823.
With RHYH the figure was 0.223.
As for RHRD, the “one-hybrid fitness for binding parS DNA” value was not above 0.2.
With RHIP the figure was not above 0.2; with RHIS, 0.813.
In the case of RHYS it was 0.976; in that of RHRN, 0.374.
